# Source: PubChem BioAssay AID602144 (Vanderbilt Specialized Chemistry Center, 2011)
# A number with no mark means an inactive call. The source made the active and inactive calls. No stated cut-off is given here; in the data, active means remaining activity below about 50%; inactive means the rest.
# Molecular target: Phospholipase D1 (Homo sapiens) (UniProt Q13393)
# Test: cellular phospholipase D1 activity inhibition – Calu-1 cells, single concentration (AID 602144);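 further: tested at 200 nM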
# Settings: cellular PLD1 activity, stronger effect = lower value
# Phospholipase D1 (Homo sapiens), sequence (Q13393 whole entry, looked up): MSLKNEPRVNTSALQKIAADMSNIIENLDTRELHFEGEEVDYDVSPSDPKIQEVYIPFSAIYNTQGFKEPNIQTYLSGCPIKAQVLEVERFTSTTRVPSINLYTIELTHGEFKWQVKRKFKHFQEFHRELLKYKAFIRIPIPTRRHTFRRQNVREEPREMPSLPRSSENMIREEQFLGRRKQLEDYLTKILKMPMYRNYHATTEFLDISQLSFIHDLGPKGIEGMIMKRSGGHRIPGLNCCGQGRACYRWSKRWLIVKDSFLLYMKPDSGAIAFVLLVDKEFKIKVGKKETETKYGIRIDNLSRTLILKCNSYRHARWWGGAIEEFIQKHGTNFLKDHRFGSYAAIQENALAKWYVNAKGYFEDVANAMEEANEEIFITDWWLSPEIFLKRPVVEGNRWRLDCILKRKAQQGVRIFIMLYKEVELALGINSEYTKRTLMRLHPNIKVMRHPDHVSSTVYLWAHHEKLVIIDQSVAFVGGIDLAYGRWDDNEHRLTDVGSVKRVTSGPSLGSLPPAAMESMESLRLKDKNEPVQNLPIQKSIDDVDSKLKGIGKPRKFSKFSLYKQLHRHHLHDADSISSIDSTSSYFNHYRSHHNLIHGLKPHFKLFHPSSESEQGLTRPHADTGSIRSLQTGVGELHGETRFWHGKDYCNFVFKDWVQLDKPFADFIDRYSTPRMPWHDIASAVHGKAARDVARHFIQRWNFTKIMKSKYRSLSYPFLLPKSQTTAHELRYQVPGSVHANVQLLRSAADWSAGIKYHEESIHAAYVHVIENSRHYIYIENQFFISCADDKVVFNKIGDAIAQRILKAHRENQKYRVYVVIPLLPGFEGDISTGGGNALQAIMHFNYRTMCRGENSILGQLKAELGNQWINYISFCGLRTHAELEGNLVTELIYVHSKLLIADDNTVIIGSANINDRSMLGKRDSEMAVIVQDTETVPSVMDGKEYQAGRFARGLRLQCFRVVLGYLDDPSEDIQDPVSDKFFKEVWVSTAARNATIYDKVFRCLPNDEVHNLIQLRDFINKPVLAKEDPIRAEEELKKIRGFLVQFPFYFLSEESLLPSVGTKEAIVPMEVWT
# Phospholipase D1 (Homo sapiens), sequence (Q13393 whole entry, looked up): as above
row,Structure (SMILES),remaining activity
1,C[C@H](CN1CCC(n2nnc3ccccc32)CC1)NC(=O)c1cnc2ccccc2c1,38.2% (active)
2,O=c1[nH]c2ccccc2n1C1CCN(CCNC(=S)Nc2cccc3ccccc23)CC1,152%
3,O=C(NCCN1CCC2(CC1)CNCc1ccccc12)c1ccc2ccccc2c1,122%
4,CS(=O)(=O)N1CC2(CCN(CCNC(=O)c3cnc4ccccc4c3)CC2)c2ccccc21,99.4%
5,COc1ccc(S(=O)(=O)NCCN2CCC(n3c(=O)[nH]c4ccccc43)CC2)cc1OC,115%
6,O=C(NCCN1CCC(c2nc3ccccc3[nH]2)CC1)c1cnc2ccccc2c1,123%
7,C[C@@H](CN1CCC(n2c(=O)[nH]c3ccccc32)CC1)NC(=O)c1cc2ccccc2[nH]1,8.14% (active)
8,C[C@@H](CN1CCC(n2c(=O)[nH]c3ccccc32)CC1)NC(=O)c1ccc(C(F)(F)F)cc1,36.5% (active)
9,C[C@@H](CN1CCC(n2c(=O)[nH]c3cc(-c4ccsc4)ccc32)CC1)NC(=O)[C@H]1C[C@@H]1c1ccccc1,41.3% (active)
10,C[C@@H](CN1CCC2(CC1)CCN(C)C2=O)NC(=O)c1ccc2ccccc2c1,122%
11,C[C@@H](CN1CCC(n2c(=O)[nH]c3cc(I)ccc32)CC1)NC(=O)C1CC1c1ccccc1 (stereo partly specified),19.9% (active)
12,O=C(NCCN1CCC(n2nnc3ccccc32)CC1)C1CC1c1ccccc1 (stereo unspecified),52.7%
13,O=C(NCCN1CCC(n2c(=O)[nH]c3ccc(F)cc32)CC1)c1cccc2c1C(=O)c1ccccc1-2,0% (active)
14,O=C(NCCN1CCC2(CCc3ccccc32)CC1)c1cnc2ccccc2c1,113%
15,COc1ccc(S(=O)(=O)NCCN2CCC(n3c(=O)[nH]c4ccccc43)CC2)cc1,140%
16,O=C1c2ccccc2C(=O)N1CCN1CCC(n2c(=O)[nH]c3ccccc32)CC1,112%
17,C[C@@H](CN1CCC(n2c(=O)[nH]c3cc(I)ccc32)CC1)NC(=O)c1ccc2ccccc2c1,20.1% (active)
18,O=C(NCCN1CCC(n2c(=O)[nH]c3ccccc32)CC1)c1ccc2c(ccc3ccc4ccccc4c32)c1,74.8%

row,Structure (SMILES),remaining activity
1,Cn1c(=O)n(C2CCN(CCNC(=O)c3ccc4ccccc4c3)CC2)c2ccccc21,71.6%
2,C[C@@H](CN1CCC(c2nc3ccc(F)cc3[nH]2)CC1)NC(=O)[C@H]1CC1c1ccccc1 (stereo partly specified),88%
3,O=c1[nH]c2ccccc2n1C1CCN(CCNS(=O)(=O)c2ccc(OC(F)(F)F)cc2)CC1,117%
4,C[C@@H](CN1CCC(n2nnc3cc(C(F)(F)F)ccc32)CC1)NC(=O)c1cnc2ccccc2c1,101%
5,Cc1cccc(NC(=O)NCCN2CCC(n3c(=O)[nH]c4ccccc43)CC2)c1,67.6%
6,C[C@@H](CN1CCC(n2c(=O)[nH]c3cc(-c4cccnc4)ccc32)CC1)NC(=O)[C@H]1C[C@@H]1c1ccccc1,53.2%
7,C[C@@H](CN1CCC(n2c(=O)[nH]c3ccccc32)CC1)NC(=O)c1ccc2ncccc2c1,29.2% (active)
8,O=C(NCCN1CCC(n2c(=O)[nH]c3ccccc32)CC1)N1c2ccccc2Sc2ccccc21,89.7%
9,C[C@@H](CN1CCC2(CC1)CN(S(C)(=O)=O)c1ccccc12)NC(=O)[C@H]1C[C@@H]1c1ccccc1,148%
10,O=C(NCCN1CCN(c2ncccn2)CC1)c1ccc(Cl)cc1,80.9%
11,O=C(CCN1CCC(n2c(=O)[nH]c3ccccc32)CC1)NCc1ccc(Cl)cc1,98.9%
12,O=C(C1C[C@@H]1c1ccccc1)N1CCC2(CC1)C(=O)NCN2c1ccccc1 (stereo partly specified),86%
13,O=c1[nH]c2ccccc2n1C1CCN(CCNS(=O)(=O)c2ccccc2Br)CC1,112%
14,CC(C)C(=O)N[C@@H](C)CN1CCC(n2c(=O)[nH]c3ccccc32)CC1,104%
15,C[C@@H](CN1CCC(n2c(=O)[nH]c3ccccc32)CC1)NC(=O)CCc1ccc(F)cc1,53.9%
16,CCOC(=O)CNC(=O)NCCN1CCC(n2c(=O)[nH]c3ccccc32)CC1,136%
17,O=C(NCCN1CCC(n2c(=O)[nH]c3ccccc32)CC1)c1cnc2ccccc2n1,83.7%
18,C[C@H](CN1CCC(n2c(=O)[nH]c3cc(Cl)ccc32)CC1)NC(=O)c1cc2ccccc2[nH]1,0.888% (active)
